From the supplement of paper PMC11417369
In all, about 25,000 sequences were measured (“ln(normalized median fluorescence intensity)”: median about 7.1, highest 2% from about 10 on). What follows is part of a selection rich in the highest values, with near analogues and random picks from the rest.

These sequences were tested on PfSIP2 AP2 domain 1 (GST-tagged) (assay: gcPBM binding intensity (ln(normalized median fluorescence intensity)); higher = stronger DNA binding).
Summary of the method: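 GST-tagged P. falciparum DNA-binding domains, expressed in E. coli (about 25 μg on average), were applied for 1 h to an Agilent 4 × 180k array of primer-extended double-stranded 36-bp intergenic genomic probes plus negative controls. The binding buffer was 1× PBS with 1% milk, 0.2 mg/ml BSA, 0.5% salmon testes DNA and 0.03% Triton X-100. Bound protein was detected with Alexa488 anti-GST antibody and scanned at 488 nm. Binding intensity is the highest Masliner-normalised natural-log median intensity across replicate spots of either probe orientation.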

Row | Sequence | gcPBM binding intensity (ln)
1 | TATTAAATTTATCGGAGTACATTTAAATGTATATAC [XGTACX_site7975] | 7.13
2 | TCCCTGATGTTATTTAATATACCATAAAAAAAAAAA [CACACA_negctrl_site1472] | 7.22
3 | TCCTAATATATGTATGCACACACAATATATACATAT [CACACA_site9111] | 7.36
4 | TAAAAGATAAAATATGCATGTGTAATTTTTTTTTTT [TGCATGCA_site955] | 6.79
5 | GAACAAATTACAAGTTGTACTTTATGTAAATTATTA [XGTACX_site5304] | 6.76
6 | TTATCATATCATGGAAGTACAAATAAAATATATAAC [XGTACX_site1608] | 7.24
7 | AATATATGTAAATGGACACACACATATATATATATA [CACACA_site9220] | 9.61
8 | TAAAAATATTTTCATTGTACATATATATAAATATAT [XGTACX_site1123] | 6.97
9 | ATATAAGTACGGCATGCATGCACATTTTTTTATTCC [TGCATGCA_site101] | 7.09
10 | ATATTAAAATTTTAATGTACATGCGTATGTAGGAAT [XGTACX_site1673] | 7.39
11 | AGAAATAAGAAATATACACACATATATATATATATA [CACACA_site2808] | 9.79
12 | TTAAATATTTTTAGAGTGCATGTAATAAAAATATAA [GTGCAC_site9414] | 10.2
13 | GGAAAATACATTCCAGTGCATTAATTTATTCAACGT | 8.59
14 | GCATTATTATATATTTGTACATATTTTTTTTTAAAA [XGTACX_site5436] | 7.3
15 | ATCATTTGCATACGCACACACACATAAAAAGAAAAA [CACACA_site355] | 7.54
16 | GGTAGAAAATCAGTTAAACACACACCGAAAAAAAAA [CACACA_site8934] | 7.24
17 | TTCATATTATAGTGCACACAAAAATATATATATGGT [CACACA_site2855] | 10.7
18 | ATCATATTTTTATGTGTGCACTTTTTTTTTTTTTTT [GTGCAC_site9555] | 10.8
19 | AATATTTTTCAATTTCATGTGCATTCATTGAAGTTA [CACACA_negctrl_site1232] | 7.34
20 | TATCTTATAAACTCTGCACACATAATATATTAAATG [CACACA_site8587] | 9.1
21 | TTAATATTGTATTTCACACATAATTTAATATACTCA [CACACA_site5678] | 6.87
22 | TACGTTGTATATTTTTGTACATATTGAATTACAAAA [XGTACX_site5906] | 6.95
23 | TTTATATTAATTGATGTGCACTGAAATATTTGTCCA [GTGCAC_site9655] | 10.2
24 | ATTATGCACCAACACACACACACACTCCTAAAAAAT [CACACA_site8822] | 11.1

Row | Sequence | gcPBM binding intensity (ln)
25 | ATATTAAACAAACACACACACATATATATATATATA [CACACA_site3383] | 9.67
26 | TTATACAGGACAATAGTGCACATAAATATATGTATA | 10.6
27 | GGATAAGAGGCATATACACACAATTTAAAAAAATAA [CACACA_site4657] | 7.15
28 | TCTTACGGATTCATTGTGCACATATATATATATATA [GTGCAC_site9896] | 9.46
29 | AGGAAAAACTTGAATGCATGCGCACATTCTAGTTTG [TGCATGCA_site776] | 6.99
30 | TCTACAAAATTATCATGTACATATTATTATAATTAT [XGTACX_site6585] | 7.28
31 | ATATTTTTATATGAGGTGCATATAATGACAATTAAG | 10.6
32 | TAAGAATTGAAAAAATGTACACAATATAAAATTGAA [XGTACX_site698] | 6.88
33 | AAGCGAATCTATATCACACACAAAAAAATCAGACTA [CACACA_site7072] | 6.94
34 | ATATATATATATATAGTGCACATTTATATAATTATT | 10.6
35 | CATATATAAATATGTATGCACTTTAACAAAATGTAT | 7.74
36 | AGAACATGCAAACATGCACACAGAAAAAAAAAATAT [CACACA_site8442] | 8.26
37 | TTTATATCATTTCTTAAAAAAAAGGAGGTAATAGAC [TGCATGCA_negctrl_site555] | 8.44
38 | ATACTATTATATATATGTACATATATATGATGCTCT [XGTACX_site1771] | 7.22
39 | GATGAGGACAAACACACACACATAAGTTGATACATA [CACACA_site3424] | 7.27
40 | TTATATAAAGAATGTACACACAGAAATGCACAGACA [CACACA_site5288] | 8.26
41 | TTTTTATGGACTATGGTGCATTATATATAAATGAAA [GTGCAC_site9557] | 10.6
42 | ATAAATAAATTTATACGTACACATAATATATATATA [XGTACX_site4634] | 8.89
43 | TTTATATTTAAATATATATGAGAAAACACAAAATAT [TGCATGCA_negctrl_site211] | 7.34
44 | AATATATATATATGTGCACACATATATAATATGTAT [CACACA_site716] | 8.55
45 | TTGCACTCGTAAAAAGCACACATATAAAAACATTTA [CACACA_site7997] | 8.15
46 | AATATATACCAACATAAATATATATATATATATATA [TGCATGCA_negctrl_site334] | 9.89
47 | TTTTTTAGATTACATAAATATAAATATAAATATATA [GTGCAC_negctrl_site459] | 6.68
48 | TAGTTAACAAATAATGCACACAAATGGATAAAATTA [CACACA_site9240] | 7.83

Row | Sequence | gcPBM binding intensity (ln)
49 | ATGGCATAAATATATGCACACACAAAAAAAAAAAAA [CACACA_site7902] | 7.06
50 | GTAGACATTATAATGGTGCAAAAAAATTAACAAAAA [GTGCAC_site9891] | 10.5
51 | TTTAAAAAAAATATGTGTACTTAATATTTTCATATA [XGTACX_site7421] | 6.78
52 | ATTAGTTTACACATATGTACATATATTACAACAAAA [XGTACX_site275] | 7.34
53 | TTTTTTAAAAGAAAATAAAAAATAAGCATAATATGA [CACACA_negctrl_site1574] | 7.06
54 | CGCGCCCAGAAACACACACACACACCGATATATATA [CACACA_site5250] | 7.62
55 | TATATAACCGAGTGCACACACAAAAAAAAAGTGAAC [CACACA_site6806] | 11.1
56 | ATTCATTTACCAATGGTGCAATATATTTTTATAATG | 10.3
57 | AGGTATATATTACAAGTGCACTGTAAAATTAAAATT | 10.7
58 | ATTTTTTTTTTTTTTTGTACGAATAATATGTATGAA [XGTACX_site5318] | 7.12
59 | GTGTTAATTTTAAATTGTACAAAATTTATATGATTT [XGTACX_site348] | 7.19
60 | TATATTTTATATATGGTGCAACTTTTATTTAAATAA | 10.6
61 | GAAGTTAGTGTTGACTGTACATATATATGTATATAT [XGTACX_site7243] | 7.21
62 | AAAAATAAATATACATGTACATAATAATAATATATA [XGTACX_site8359] | 6.97
63 | AAACAAAAAATATATACACACTAAACATAAAAAAAA [CACACA_site4185] | 6.86
64 | TATGTAAAAAGAGAAAAAAAAAAGAACGATAATTTC [CACACA_negctrl_site946] | 6.58
65 | TATGCAAGGAACCACACACACACACGGAAATGTATA [CACACA_site6490] | 6.94
66 | TTCTGTATACGGTGTGCACACAATTAAAAAAAAAAA [CACACA_site1416] | 9.47
67 | TTATTTTATTTAGGGTGTACCCAATTTTTCCATATG [XGTACX_site4957] | 6.78
68 | TAATATATATGTATGGCACACACGGATAAATATATA [CACACA_site930] | 7.04
69 | ATATATATATAATAAGTGCAAAAAAAAGAAAAAAAT | 8.48
70 | ATTTTCATGATAAAGGTGCAATTATTTTTATAAGAA | 10.8
71 | TTTTAAAATTATTAGGTGCATATTTATTCTATATTT | 10
72 | GCATATGATGAGCATATAATCATAAGAAAAAAAAAA [CACACA_negctrl_site701] | 6.72
